KB-V1 MDR tox: qHTS assay for MDR1-selective chemotherapeutics: Primary screen using the drug-selected MDR subline cells KB-V1. KB-V1 MDR cells viability, CellTiter-Glo, 72 h. AID 1347076, 2019. 400,000 tested, 3.4% active. Potency, µM (series often up to 46.1 µM), most hits filed as cytotoxic; note: % is set by controls: 0 for no effect and ±100 for the full control effect; nearly all actives have a fitted effect of over 60% in size
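KB-V1 cells (P-gp-expressing MDR subline of KB-3-1) in phenol-red-free DMEM with 10% FBS were exposed to library compounds over a concentration series for 72 h at 37 degrees C. Viability read by CellTiter-Glo luminescence; concentration-effect curves fitted after normalization.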
HT1080-NT tox: qHTS for induction of synthetic lethality in tumor cells producing 2HG: qHTS for the HT-1080-NT fibrosarcoma cell line. HT-1080-NT fibrosarcoma viability, CellTiter-Glo ATP luminescence, 48 h. Potency, µM (series often up to 46.1 µM), for inactives: top-dose activity, negative = less viability, hits mostly cytotoxic. 360,000 tested, 1.6% active. AID 686970, 2013;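 note: NT is the 2HG producing partner of a matched IDH1 knockdown line; 0% = DMSO-treated cells and -100% = media-only wells without cells; nearly all actives have a fitted effect of over 55% in size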
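Toxicity toward the 2HG-producing NT line was scored as %Activity, normalised to DMSO and no-cell wells, from CellTiter-Glo luminescence after 48 hours' treatment.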
S2 tox: Viability Counterscreen for Primary qHTS for Inhibitors of ATXN expression. S2 cells (HEK-293 line with an ATXN2-luciferase reporter) viability, CellTiter-Fluor protease fluorescence, 24 h. Potency, µM (highest dose often 56.7 µM), actives largely listed as cytotoxic. 400,000 tested, 0.49% active; note: nearly all actives have a fitted effect of over 40% in size
KB-3-1 tox: qHTS assay for MDR1-selective chemotherapeutics: Primary screen using the parental adenocarcinoma cell KB-3-1; KB-3-1 viability, CellTiter-Glo ATP luminescence, 72 h; Potency, µM (titrated, usually from 46.1 µM), usual class: cytotoxic; 400,000 tested, 1.4% active; note: % is set by controls: 0 for no effect and ±100 for the full control effect; nearly all actives have a fitted effect of over 60% in size
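72 h, 37 °C compound treatment of KB-3-1 parental cells; CellTiter-Glo added, 10 min, luminescence read. Data corrected against DMSO-only plates and normalized before curve fitting.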
HT1080 IDH1KD tx: qHTS for induction of synthetic lethality in tumor cells producing 2HG: qHTS for the HT-1080-IDH1KD cell line; HT-1080 IDH1 knockdown viability, ATP luminescence, 48 h; Potency, µM (titrated, usually from 46.1 µM), for the others: at the top dose activity, negative = toxicity, most hits filed as cytotoxic; 360,000 tested, 2% active; AID 686971, 2013;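 note: 0% = DMSO wells and -100% = cell-free medium wells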
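HT-1080-IDH1KD cells (IDH1 knocked down), 750/well in RPMI with 5% FBS, treated with compound 48 h at 37 degrees C. Viability by CellTiter-Glo luminescence, normalised to DMSO and no-cell wells; concentration-response curves classed.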
ATXN2 expr inh: Primary qHTS for Inhibitors of ATXN expression. HEK-293 ATXN2-luciferase reporter, luminescence, 24 h. Potency, µM (doses to about 57 µM), for inactives: top-dose activity change, negative = inhibition, hits mostly inhibitors. 360,000 tested, 0.72% active. AID 1745845, 2022; note: % is set by controls: 0 for no effect and ±100 for the full control effect; nearly all actives have a fitted effect of over 55% in size
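ATXN2-luciferase reporter cells (luciferase flanked by upstream and downstream ATXN2 gene portions) were treated 24 h at 37 °C with compounds at up to 57 uM. SteadyGlo luminescence gave expression; GF-AFC fluorescence gave viability.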
* marks the source's active call; other numbers are inactive results; [ ] = remark or other dose. The list is not random: actives were taken first. Their share in the collection is about 6.2%. Calls come from the whole dose curve; as a rule, active = well fitted curve in the direction sought with a large enough effect; inconclusive = small, poorly fitted or top-dose-only effect, or another doubt; inactive = no such curve, though single readings can be large; an effect the other way counts as inactive or inconclusive. Potency is the fitted concentration of half-maximal effect.

Screening COCCN(Cc1cc2cc3c(cc2nc1Cl)OCO3)C(=O)Nc1ccc(F)cc1 returned KB-V1 MDR tox inconclusive, HT1080-NT tox -4.2%, S2 tox inactive, KB-3-1 tox 16.4µM*, HT1080 IDH1KD tx 17.3% and ATXN2 expr inh -20.5%.
`O=S(=O)(Nc1ccc(N=Nc2ccc(O)c3ccccc23)cc1)c1ccccc1` gave KB-V1 MDR tox inactive, HT1080-NT tox -21.7%, S2 tox inconclusive, KB-3-1 tox inactive, HT1080 IDH1KD tx inconclusive and ATXN2 expr inh -17.6%.
`COc1ccc(OC)c(-c2csc(NC(=O)Cc3ccc(F)cc3)n2)c1` gave KB-V1 MDR tox inactive, HT1080-NT tox inconclusive, S2 tox inactive, KB-3-1 tox inactive, HT1080 IDH1KD tx inconclusive and ATXN2 expr inh -10.3%.
`Cc1cn(CC(=O)NCCCc2ccccc2)c(=O)[nH]c1=O` gave KB-V1 MDR tox inactive, HT1080-NT tox 2.2%, S2 tox inactive, KB-3-1 tox inactive, HT1080 IDH1KD tx 1.0% and ATXN2 expr inh -0.4%.
For CCOC(=O)Nc1ccc2c(c1)N(C(=O)CCN(CC)CC)c1ccccc1CC2 the results were KB-V1 MDR tox inactive, HT1080-NT tox inconclusive, S2 tox inactive, KB-3-1 tox inactive and HT1080 IDH1KD tx -23.3%.
For COc1cc(NC(=O)c2cc(C)on2)cc(C(=O)Nc2cccc(C(F)(F)F)c2)c1 the results were KB-V1 MDR tox inactive, HT1080-NT tox inconclusive, S2 tox inconclusive, KB-3-1 tox inconclusive, HT1080 IDH1KD tx inconclusive and ATXN2 expr inh inconclusive.
COc1ccc(NC(=O)c2cccnc2)c([N+](=O)[O-])c1 was read as KB-V1 MDR tox inconclusive, HT1080-NT tox inconclusive, S2 tox inconclusive, KB-3-1 tox 16.4µM*, HT1080 IDH1KD tx inconclusive and ATXN2 expr inh -21.4%.
C(#Cc1ccccc1)C[N+]1(CC#Cc2ccccc2)CCCCC1 was read as KB-V1 MDR tox inactive, HT1080-NT tox inconclusive, S2 tox inconclusive, KB-3-1 tox 18.4µM*, HT1080 IDH1KD tx inconclusive and ATXN2 expr inh -17.8%[11.3 µM].
Screening Cc1noc(C)c1Cn1c(C)c(C(=O)NCc2ccc3c(c2)OCCO3)sc1=O returned KB-V1 MDR tox inconclusive, HT1080-NT tox 8.9%, S2 tox inactive, KB-3-1 tox inconclusive, HT1080 IDH1KD tx 5.0% and ATXN2 expr inh 11.8%.
CC1CCCN(S(=O)(=O)c2ccc(NC(=O)Cn3nnc(-c4ccccc4F)n3)cc2)C1 (configuration not stated) was read as KB-V1 MDR tox inactive, HT1080-NT tox inconclusive, S2 tox inactive, KB-3-1 tox inactive, HT1080 IDH1KD tx inconclusive and ATXN2 expr inh 5.7%.
For COc1ccc(/C=C/c2cc(-c3ccc(C)cc3)o[n+]2C)cc1 the results were KB-V1 MDR tox inactive, HT1080-NT tox 14.6µM*, S2 tox inconclusive, KB-3-1 tox inconclusive, HT1080 IDH1KD tx 6.51µM* and ATXN2 expr inh inconclusive.
CNC(=S)N/N=C/c1c(C)nn(-c2cccc(Cl)c2)c1Cl was read as KB-V1 MDR tox inactive, HT1080-NT tox -21.2%, S2 tox inactive, KB-3-1 tox inactive, HT1080 IDH1KD tx inconclusive and ATXN2 expr inh -25.0%.
For CC(C)(C)c1cnnn1-c1ccc(C(=O)CCl)cc1 the results were KB-V1 MDR tox 23.1µM*, HT1080-NT tox inconclusive, S2 tox inconclusive, KB-3-1 tox inconclusive, HT1080 IDH1KD tx inconclusive and ATXN2 expr inh -29.9%.
Screening CN(Cc1ccc(F)cc1)C(=O)C(c1ccccc1)c1ccccc1 returned KB-V1 MDR tox inactive, HT1080-NT tox -0.4%, S2 tox inactive, KB-3-1 tox inactive, HT1080 IDH1KD tx -5.1% and ATXN2 expr inh -10.2%.

Compound activity (PubChem)
